{"source": "PubChem BioAssay AID651871", "about": "(Sanford-Burnham Center for Chemical Genomics, 2012)", "note": "Several values for one entry are separate records, joined by “and”; a condition that tells them apart may be missing. Identical values can stand only once."}
{"tested_on": "H9c2", "test": "protection of cardiomyocytes from stress damage, SAR follow-up, cell-based, panel, H9c2 and HL-1, ATP luminescence, set 2 (AID 651871);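 note: cells exposed to stressor for 2 h before ATP readout; reference of the scale not given here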", "conditions": "H9c2/HL-1 cardiomyocytes, 2-deoxyglucose stress, with 2-deoxyglucose; run 3, at 79 µM (top of the series)"}
{"smiles": "COc1ccc2nc(-c3cc(OC)c(OC)c(OC)c3)cc(C(=O)NCC(=O)Nc3ccc(C(C)=O)cc3)c2c1", "activity (protection/inhibition)": "75.4%"}
{"smiles": "CCOC(=O)c1cccc(NC(=O)CNC(=O)c2cc(-c3cc(OC)c(OC)c(OC)c3)nc3ccccc23)c1", "activity (protection/inhibition)": "92.4%"}
{"smiles": "COc1ccc2c(c1OC)C(=O)N1c3ccccc3C(=O)N(Cc3cccc(Cl)c3Cl)C21", "note": "(stereo not drawn)", "activity (protection/inhibition)": "71.2% and 81.8% and -10.3%"}
